Source: PubChem BioAssay (NCATS)
Records with an inconclusive call do not appear. Where a call stands in place of a potency, no number is given. Values without a mark were called inactive. Active and inactive are the calls of the source. The call rests on the fitted dose curve; in most records, active means well fitted inhibition curve with a large enough effect; inconclusive means small, poorly fitted or top-dose-only effect; inactive means flat fitted curve, though single readings scatter. *1 amine or outer side, *2 acyl side, *3 side chain or, on linkers, in order; H or OH if unused. Where a SMILES comes first, the peptide text is derived from it. [ ]: non-standard residue; d: D form. ξ: configuration not given here. X7 = O=C([C@@H](CC(O)CCl)O[*:1])[*:2]; aIle = CC[C@@H](C)[C@H](N)C(=O)O; ξLac(3-iPr) = CC(C)CC(O)C(=O)O; NMeV = CN[CH](C(=O)O)C(C)C; NMeA = CN[CH](C)C(=O)O; βAla = NCCC(=O)O

target: Phospholipid hydroperoxide glutathione peroxidase GPX4 (Homo sapiens) (UniProt P36969); assay: Primary qHTS Assay for Inhibitors of Recombinant Selenoprotein Glutathione Peroxidase 4 (GPX4) (AID 1845192); conditions: recombinant GPX4, GR-coupled NADPH fluorescence, 15 min; series mostly up to 50 µM; further: nearly all actives have a fitted effect of over 65% in size
Description: Assay Provider: Elias S.J. Arner MD PhD.
Department of Medical Biochemistry and Biophysics
Karolinska Institutet, Solna, Stockholm, Sweden
Selenoprotein glutathione peroxidases (GPX), like the ubiquitously expressed GPX1 and the ferroptosis modulator GPX4, enact their antioxidant activities by reducing hydroperoxides using glutathione. […] GPX1 and GPX4 inhibitors have thus shown promise as anti-cancer agents. Existing inhibitors are often promiscuous, or modulate GPX activity only indirectly, so novel direct inhibitors identified through screening against GPX1 and GPX4 could be valuable. Here, we developed optimized glutathione reductase (GR)-coupled GPX assays for the biochemical high-throughput screen (HTS) of almost 12,000 compounds with known mechanisms of action. Initial hits were triaged using a GR counter-screen, assessed for isoform specificity using a separate GPX2 assay, and were assessed for general selenocysteine-targeting activity using a thioredoxin reductase (TXNRD1) assay. With this suite of assays, we identified novel GPX1/GPX2- and GPX4-specific inhibitors and can here present a validated pipeline for future discovery research for selenoprotein-targeting agents.
SEQUENCE No. (e.g., 1, 2, 3, etc.); […] (e.g., Cells, Incubation, Reagent, etc.); VALUE; DESCRIPTION.
1; Reagent 1; 3 uL; 333.33 nM GPx4 enzyme or no enzyme control in 1536-well, black, solid Greiner assay plate.
2; Compound; 25 nL; Kalypsis pin tool (Wako USA) equipped with a 1536-well pin head.
3; Incubation; 30 min; room temperature.
4; Reagent 2; 1 uL; 500 nM GR, 5 mM GSH, 2.5 mM NADPH solution
5; Reagent 3; 1 uL; 2.5 mM CHP in 50% EtOH.
6; Detection; Fluorescence; ViewLux microplate reader, excitation 340 nm and emission 450 nm.
7; Incubation; 15 min; room temperature.
8; Detection; Fluorescence; ViewLux microplate reader, excitation 340 nm and emission 450 nm.
NOTES (numbers refer to Sequence numbers above)
1. 3 µL of 333.33 nM GPX4 and 0.016% BSA in assay buffer (50 mM Tris-HCl, 2 mM EDTA (pH 7.5), 150 mM NaCl) was added to columns 3-48 of 1536-well plates using a BioRAPTR Flying Reagent Dispenser (Let's Go Robotics (LGR), Carlsbad, CA). A no-enzyme control (0.01% BSA in TES assay buffer) was added to columns 1-2.
2. 25 nL, library and DMSO controls were added to each well with a pin tool (Kalypsys).
3. The assay plates were incubated for 30 minutes at room temperature.
4. 1 µL of master mix (500 nM glutathione reductase (GR), 5 mM reduced glutathione (GSH), 2.5 mM NADPH in assay buffer) was added.
5. 1 µL of cumene hydroperoxide (CHP) ([2.5 mM] in 50% EtOH) was then added within 5 minutes to initiate the reaction. Final concentrations were: 200 nM GPX4, 1 mM GSH, 0.5 mM CHP, 0.5 mM NADPH, 100 nM GR, 0.01% BSA.
6. Initial fluorescence readout (t=0) at 340/450 nm was measured using a ViewLux multimodal detector (PerkinElmer, Waltham, MA).
8. Endpoint fluorescence readout (t=15) at 340/450 nm was measured 15 min after room temperature incubation.

Phospholipid hydroperoxide glutathione peroxidase GPX4 (Homo sapiens), sequence (P36969 whole entry, looked up): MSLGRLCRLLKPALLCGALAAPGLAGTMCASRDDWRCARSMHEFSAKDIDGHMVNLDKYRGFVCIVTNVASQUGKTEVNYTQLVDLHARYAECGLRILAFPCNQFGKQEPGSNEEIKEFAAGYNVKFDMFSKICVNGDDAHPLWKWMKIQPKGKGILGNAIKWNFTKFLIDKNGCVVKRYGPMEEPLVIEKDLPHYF

Row | Structure (SMILES) | Potency | activity change, negative = inhibition
1 | COc1cc2c(cc1F)C(c1ccccc1Cl)=Nc1c(n[nH]c1C)N2 | inactive | –
2 | C[C@H]1CCC/C=C/C2C[C@H](O)C[C@H]2[C@H](O)/C=C/C(=O)O1 (stereo not given in full) | inactive | –
3 | Cc1ccccc1C1=CCN(C)CC1 | inactive | –
4 | CC(C)=CCN1CC[C@]2(C)c3cc(O)ccc3C[C@H]1[C@H]2C | inactive | –
5 | CO[C@H]1[C@H](O)[C@H](O[C@H]2CC[C@]3(C=O)C4CC[C@]5(C)[C@H](C6=CC(=O)OC6)CC[C@]5(O)C4CC[C@@H]3C2)O[C@@H](C)[C@@H]1O (stereo not given in full) | inactive | –
6 | COC(=O)CC1CC2(C(=O)c3c(O)cccc3C2(O)C(=O)OC)C(C)O1 (stereo not given) | inactive | –
7 | CC(=O)O[C@H]1CC[C@@]2(CI)C(=CC[C@@H]3[C@@H]2CC[C@]2(C)C(=O)CC[C@@H]32)C1 | inactive | –
8 | CCCN(CCC)CCc1ccc(OC)c(OCCc2ccccc2)c1 | inactive | –
9 | CCC1CN2CCc3cc(OC)c(OC)cc3C2CC1CC1=NCCc2cc(O)c(OC)cc21 (stereo not given) | inactive | –
10 | CN1CCCCC1Cn1cc(C(=O)c2cc([N+](=O)[O-])ccc2I)c2ccccc21 (stereo not given) | inactive | –
11 | CC(=O)O[C@H]1C(=O)[C@]2(C)C(O)C[C@H]3OC[C@@]3(OC(C)=O)[C@H]2[C@H](OC(=O)c2ccccc2)[C@]2(O)C[C@H](O)C(C)=C1C2(C)C (stereo not given in full) | inactive | –
12 | Cc1nnc2n1-c1sc(Br)cc1C(c1ccccc1Cl)=NC2 | inactive | –
13 | CC(=O)[C@@]1(O)CC[C@H]2[C@@H]3CCC4=CC(=O)CC[C@]4(C)C3(F)[C@@H](O)C[C@@]21C (stereo not given in full) | inactive | –
14 | C=C1[C@@H](C)[C@H]2[C@H](Cc3ccccc3)NC(=O)[C@]23[C@H](OC(C)=O)/C=C/[C@](C)(O)C(=O)[C@@H](C)C/C=C/[C@H]3[C@@H]1O | inactive | –
15 | CC/C=C/C=C/C1(C)OC(OC)=C(C(=O)C2C(C)C(=O)c3cc(OC)c(O)c(O)c3C2(C)O)C1=O (stereo not given) | inactive | –
16 | Cc1cccc(NC(=O)N[C@H]2CN(C)c3ccccc3C(c3ccccc3)=N2)c1 | inactive | –
17 | C[C@H]1O[C@@H](O[C@H]2CC[C@]3(CO)C4CC[C@]5(C)[C@@H](C6=CC(=O)OC6)CC[C@]5(O)[C@@H]4CC[C@H]3C2)[C@H](O)[C@H](O)[C@@H]1O[C@@H]1O[C@H](CO)[C@@H](O)[C@H](O)[C@H]1O (stereo not given in full) | inactive | –
18 | CC[C@H](C)[C@H](NC(=O)[C@H]1CCCCN1C)C(=O)N(COC(=O)CC(C)C)[C@H](C[C@@H](OC(C)=O)c1nc(C(=O)N[C@@H](Cc2ccc(O)cc2)C[C@H](C)C(=O)O)cs1)C(C)C | – | -13.5% [at 1.09 µM]
19 | CC[C@@H]1C[C@H]2CC[C@H](O2)[C@H](C)C(=O)O[C@@H](C)C[C@@H]2CC[C@@H](O2)[C@@H](C)C(=O)O[C@H](C)C[C@H]2CC[C@H](O2)[C@H](C)C(=O)O[C@@H](C)C[C@@H]2CC[C@@H](O2)[C@@H](C)C(=O)O1 | inactive | –
20 | CCC1CN2CCC3(C(=O)Nc4cccc(O)c43)C2CC1/C(=C/OC)C(=O)OC (stereo not given) | inactive | –

Row | Structure (SMILES) | Potency | activity change, negative = inhibition
21 | CC(=O)OC[C@]12C[C@H](OC(C)=O)C(C)=C[C@H]1O[C@@H]1[C@H](O)[C@@H](O)[C@@]2(C)[C@]12CO2 | inactive | –
22 | CCC(C)C1NC(=O)C2CCCN2C(=O)C(CC(C)C)OC(=O)CCNC(=O)C(C)N(C)C(=O)C(C(C)C)N(C)C1=O (stereo not given) (cyclo([ξLac(3-iPr)]PI[NMeV][NMeA][βAla]); configuration not given here) | inactive | –
23 | COc1ccc(CN(C(=O)[C@@H](N)Cc2c(C)cc(C(N)=O)cc2C)[C@@H](C)c2ncc(-c3ccccc3)[nH]2)cc1C(=O)O | inactive | –
24 | Cc1cccc(NC(=O)NC2N=C(c3ccccc3)c3ccccc3N(CC(=O)c3ccccc3C)C2=O)c1 (stereo not given) | inactive | –
25 | C/C=C(\C)C(O)C(C)/C=C(C)/C=C/C/C(C)=C/Cc1nc(OC)c(OC)c(O[C@@H]2O[C@@H](C)[C@H](O)[C@@H](O)[C@H]2O)c1C (stereo not given in full) | inactive | –
26 | CC(C)(C)[C@]1(O)C[C@@H]2OC(=O)C[C@@]23C(=O)O[C@@H]2OC(=O)[C@@H](O)[C@]213 | inactive | –
27 | CC(=O)O[C@H]1C[C@@H](C)O[C@H]2O[C@@H]3CC4CC[C@@H]5C(CC[C@]6(C)[C@@H](C7=CC(=O)OC7)CC[C@]56O)[C@@]4(C=O)C[C@H]3O[C@]21O (stereo not given in full) | inactive | –
28 | C[C@H]1CN(Cc2ccc(CC(=O)N3CCC(Nc4cccc(F)c4)CC3)cc2)CCN1 | inactive | –
29 | C=CC(C)(C)c1[nH]c2c(CC=C(C)C)cc(CC=C(C)C)cc2c1C[C@@H]1NC(=O)[C@H](C)NC1=O | inactive | –
30 | C[C@H](CCC(=O)O)C[C@H](C)C[C@H](C)C(=O)/C=C(\O)[C@H](C)C[C@H](C)C/C=C/[C@@H](C)[C@@H](O)[C@@H](C)[C@@H](O)C[C@@H]1CC[C@@](C)([C@H]2CC[C@@](C)([C@@H](C)O)O2)O1 | inactive | –
31 | CN1C(=O)CN=C(c2ccccc2Cl)c2cc(Cl)ccc21 | inactive | –
32 | CC[C@H]1C2CC3[C@@H]4N(C)c5ccccc5[C@]45C[C@@H]([C@H]2[C@H]5O)N3[C@@H]1O | inactive | –
33 | C[C@@H]1O[C@@H](O[C@H]2CC[C@@]3(C)C(CC[C@@H]4C3CC[C@]3(C)[C@@H](C5=CC(=O)OC5)CC[C@]43O)C2)[C@H](O[C@@H]2O[C@H](CO)[C@@H](O)[C@H](O)[C@H]2O)[C@H](O)[C@H]1O (stereo not given in full) | inactive | –
34 | CCCCCn1cc(C(=O)C2C(C)(C)C2(C)C)c2ccccc21 | inactive | –
35 | COc1ccc(CC2C(=O)NC(C)C(=O)N(C)C3Cc4ccc(cc4)Oc4cc(ccc4OC4OC(CO)C(O)C(O)C4O)CC(C(=O)NC(C)C(=O)NC(CCC(=O)O)C(=O)N2C)N(C)C3=O)cc1 (stereo not given) | inactive | –
36 | CC[C@@H](C)[C@@H]1NC(=O)[C@@H]2CCCN2C(=O)[C@@H](CC(O)CCl)OC(=O)CCNC(=O)[C@H](C)N(C)C(=O)[C@H](C(C)C)N(C)C1=O (stereo not given in full) (cyclo([NMeA][βAla][X7]P[aIle][NMeV])) | inactive | –
37 | COc1ccsc1CNCC[C@@]1(c2ccccn2)CCOC2(CCCC2)C1 | inactive | –
38 | Cc1sc2c(c1C)C(c1ccc(Cl)cc1)=NC(CC(=O)OC(C)(C)C)c1nnc(C)n1-2 (stereo not given) | inactive | –
39 | CC1=CC(=O)[C@@H](O)[C@]2(C)C3[C@@H](O)[C@@H]4OC(=O)[C@@H]([C@H]4C)[C@]3(C)C(=O)C[C@@H]12 (stereo not given in full) | inactive | –
40 | C=CCN1CCC2(C)c3cc(O)ccc3C[C@H]1[C@H]2C | inactive | –
